HSP90 inh = HSP90 inhibitors, primary screen, cell lysate, luminescence; Heat shock protein HSP 90 (rabbit reticulocyte lysate; luciferase refolding); Rabbit reticulocyte lysate, luciferase refolding luminescence, 3 h; inhibition, % at 5.6 µM; 290,000 tested, 0.91% active; AID 1789, 2009;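 active = inhibition above the screen-wide mean plus 3 SD, computed separately per campaign, cut at about 16% in these data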;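 note: 0% = DMSO wells and 100% = 60 µM geldanamycin wells; inhibitors lower the luminescence because luciferase stays unfolded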
HSF-1 act = HSF-1 activators, primary screen, NIH3T3-HGL cells, MG132 stress, luminescence, single point; NIH3T3-HGL HSF-1 luciferase reporter, 8 h; 100% = twice DMSO control signal; activation, % at 9 µM; 300,000 tested, 1.7% active;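 active = mean replicate activation of at least 50% with a set share of replicates each reaching 50%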;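 note: 0% = median of the neutral control wells and 100% = twice that signal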
HSF1 inhib = HSF1 inhibitors in luciferase reporter cells, primary screen, cell-based, NIH3T3, luminescence | 300,000 tested, 0.77% active | NIH3T3-HGL HSE-luciferase, MG132-induced, luminescence 8 h; stronger effect = lower value | activity change, negative = inhibition, % at 7.5 µM (by protocol);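 active = more than half of replicate wells show activity change below -50%, luminescence cut by over half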;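 note: luciferase reports HSF-1 transcriptional activity via heat shock element; 0% = median of DMSO wells and -100% = zero luminescence signal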
ARNT TACC3 PPI = disruptors of ARNT/TACC3 protein interaction, primary screen, biochemical, AlphaScreen, single concentration. AlphaScreen His-ARNT PAS-B/GST-TACC3 binding, luminescence; TACC3 fragment carries E629A point mutation. inhibition, % at 9.99 µM. 390,000 tested, 0.66% active. AID 623870, 2012;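 active = mean inhibition of replicates at least 50% and at least half of replicates each reaching 50%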;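 note: 0% = complete ARNT plus TACC3 wells and 100% = ARNT alone without TACC3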
HIF activator = HIF pathway transcriptional activators, primary screen, cell-based, U2OS HRE-luciferase, luminescence; U2OS HRE-luciferase reporter; normalized: DMSO 0%, desferrioxamine 100%; activation, % at 7.5 µM (by protocol); 300,000 tested, 0.32% active; AID 1910, 2009;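 active = mean activation of at least 10% of the iron chelator positive control signal, with at least half of replicates also reaching 10%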
HSP90 inh confirm = HSP90 inhibitors, confirmation, cell lysate, luminescence | rabbit reticulocyte lysate, luciferase refolding luminescence, 3 h | 2,300 tested, 64% active | shares compounds with HSP90 inh | inhibition, % at 5.9 µM | AID 1846, 2009; in the data active = inhibition above about 18%;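 note: 0% = vehicle wells and 100% = reference inhibitor wells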
FLuc counter = firefly luciferase inhibitors, HSP90 counter-screen, confirmation, artefact control for HSP90 inhibitor project, biochemical, luminescence, triplicate; shares compounds with HSP90 inh; purified native firefly luciferase; 2,300 tested, 48% active; inhibition, % at 5.9 µM;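 active = inhibition above the mean inhibition of all tested sample wells plus 3 SD, cut at about 10% in these data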;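 note: 0% = DMSO with luciferase and 100% = wells lacking luciferase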
* marks the source's active call; other numbers are inactive results; ! = a repeat was not active. Shown are actives, neighbours in structure and some others; about 3.1% of the full set was active somewhere.

`CC(=O)N(C)/C=C1\Sc2ccccc2C1=O` gave HSP90 inh 36*, HSF-1 act -5, HSF1 inhib -6, ARNT TACC3 PPI 1, HIF activator 0, HSP90 inh confirm -2 and FLuc counter -13.
`CCOc1ccccc1-n1c(SCC(=O)Nc2ccccc2C(=O)O)nc2ccccc2c1=O` gave HSP90 inh 50*, HSF-1 act -75, HSF1 inhib -74*, ARNT TACC3 PPI 3, HIF activator 0, HSP90 inh confirm 56* and FLuc counter 37*.
For O=C(O)c1ccc(-c2nc3ccccc3s2)o1 the results were HSP90 inh 63*, HSF-1 act 15, HSF1 inhib 8, ARNT TACC3 PPI 2, HIF activator 0, HSP90 inh confirm 80* and FLuc counter 24*.
CCCNC(=O)N[C@@H]1CC[C@H](CCn2cc(C3CCCCC3)nn2)O[C@H]1CO was read as ARNT TACC3 PPI -4.
Cc1c(Cl)cccc1NC(=O)Nc1ccccc1C(N)=O was read as HSP90 inh -3, HSF-1 act 10, HSF1 inhib -10, ARNT TACC3 PPI 0 and HIF activator 0.
For COc1cc2[nH]c(=S)nc(NCC3CCCO3)c2cc1OC (stereo not drawn) the results were HSP90 inh -3, HSF-1 act -10, HSF1 inhib 2 and HIF activator -26.
For CCc1nnc(NC(=O)c2ccc(OC)cc2OC)s1 the results were HSP90 inh 21*, HSF-1 act 24, HSF1 inhib 16, ARNT TACC3 PPI -2, HIF activator -2, HSP90 inh confirm 47* and FLuc counter 43*.
Cc1ccsc1/C=N/Nc1ccc(C(=O)O)cc1 was read as HSP90 inh 68*, HSF-1 act -48, HSF1 inhib -48, ARNT TACC3 PPI -2, HIF activator -1, HSP90 inh confirm 81* and FLuc counter 77*.
CC(=O)Nc1cc(C(=O)OCC(=O)c2ccccc2)ccc1C was read as HSP90 inh 24*, HSF-1 act 39, HSF1 inhib 3, ARNT TACC3 PPI -7, HIF activator 2, HSP90 inh confirm 60* and FLuc counter -17.
Screening CCN(CC)c1ccc(SS(=O)(=O)O)cc1 returned HSP90 inh 25*!, HSF-1 act 17, HSF1 inhib -8, ARNT TACC3 PPI -28, HIF activator 0, HSP90 inh confirm 69* and FLuc counter -9.
Screening CCOC(=O)CN1C(=O)S/C(=C/C=C/c2ccc(N(C)C)cc2)C1=O returned HSP90 inh 39*, HSF-1 act 7, HSF1 inhib -7, HIF activator 1, HSP90 inh confirm -5 and FLuc counter -25.
Screening O=C(NC1CCCCC1)N[C@H]1CC[C@@H](CCNS(=O)(=O)c2ccccc2)O[C@H]1CO returned ARNT TACC3 PPI -30.
`Nc1cc(=O)[nH]c(SCC(=O)NNC(=O)Cc2ccccc2)n1` gave HSP90 inh 23*, HSF-1 act -15, HSF1 inhib -7, ARNT TACC3 PPI -7, HIF activator 0, HSP90 inh confirm 3 and FLuc counter 0.
`COc1ccc(CN(C)C[C@H]2OCCCC[C@@H](C)Oc3ccc(NS(=O)(=O)c4cccs4)cc3C(=O)N([C@@H](C)CO)C[C@H]2C)cc1` gave ARNT TACC3 PPI 16.

Bioassay records: PubChem, several laboratories
